Assay results from the supplement of paper PMC6279402.
Where a name gives a salt, the structure may show the parent alone. ± gives the standard deviation of the averaged measurements.

Each compound was assayed on A549 (assay: relative viability (normalised to negative control = 1, bortezomib = 0) (fraction); higher = less cytotoxic). Details: inflammatory serum-free RHB-A with cytokines + LPS; 5 d + 24 h CellTiter-Blue; compound 30 nM; GSK126 pretreatment: 5 uM GSK126.

| Compound | relative viability |
| --- | --- |
| Cc1ccc(C(=O)Nc2cccc(C(F)(F)F)c2)cc1Nc1nc(-c2cccnc2)nc2c1cnn2C | 0.992 ± 0.12 |
| O=c1ncn2nc(Sc3ccc(F)cc3F)ccc2c1-c1c(Cl)cccc1Cl | 0.831 ± 0.12 |
| C=CC(=O)Nc1cc2c(Nc3ccc(F)c(Cl)c3)ncnc2cc1OCCCN1CCOCC1 [CI-1033(Canertinib)] | 0.602 ± 0.014 |
| Cc1ccc(NC(=O)c2ccc(CN3CCN(C)CC3)cc2)cc1Nc1nccc(-c2cccnc2)n1 | 0.902 ± 0.12 |
| Cc1cc(Nc2cc(N3CCN(C)CC3)nc(/C=C/c3ccccc3)n2)n[nH]1 | 0.897 ± 0.13 |
| NC(N)=NC(N)=NCCc1ccccc1 [Phenformin hydrochloride] | 0.897 ± 0.13 |
| CCS(=O)(=O)c1cccc(-c2cc(C(=O)NC3CCN(C)CC3)c(C)c3[nH]c4ncc(C)cc4c23)c1 | 0.702 ± 0.12 |
| COc1cc2ncnc(Nc3cccc(Br)c3)c2cc1OC | 0.996 ± 0.044 |
| Cc1ncc(-c2ccnc(Nc3ccc(S(C)(=O)=O)cc3)n2)n1C(C)C | 0.867 ± 0.072 |
| CC(=O)O[C@H]1C(=O)[C@@]2(C)[C@H]([C@H](OC(=O)c3ccccc3)[C@]3(O)C[C@H](OC(=O)[C@H](O)[C@@H](NC(=O)c4ccccc4)c4ccccc4)C(C)=C1C3(C)C)[C@]1(OC(C)=O)CO[C@@H]1C[C@@H]2O [Paclitaxel; Taxol] | 0.391 ± 0.044 |
| CC(=O)O[C@@]12CO[C@@H]1C[C@H](O)[C@@]1(C)C(=O)[C@H](O)C3=C(C)[C@@H](OC(=O)[C@H](O)[C@@H](NC(=O)OC(C)(C)C)c4ccccc4)C[C@@](O)([C@@H](OC(=O)c4ccccc4)[C@H]21)C3(C)C [Docetaxel] | 0.491 ± 0.058 |
| CN(c1ncccc1CNc1nc(Nc2ccc3c(c2)CC(=O)N3)ncc1C(F)(F)F)S(C)(=O)=O | 0.902 ± 0.22 |
| COc1cc(N2CCC(N3CCN(C)CC3)CC2)ccc1Nc1ncc(Cl)c(Nc2ccccc2S(=O)(=O)C(C)C)n1 | 0.545 ± 0.012 |
| Cc1c2oc3c(C)ccc(C(=O)N[C@@H]4C(=O)N[C@H](C(C)C)C(=O)N5CCC[C@H]5C(=O)N(C)CC(=O)N(C)[C@@H](C(C)C)C(=O)O[C@@H]4C)c3nc-2c(C(=O)N[C@@H]2C(=O)N[C@H](C(C)C)C(=O)N3CCC[C@H]3C(=O)N(C)CC(=O)N(C)[C@@H](C(C)C)C(=O)O[C@@H]2C)c(N)c1=O [Dactinomycin] | -0.00158 ± 0.00097 |
| C=CC(=O)Nc1cccc(Oc2nc(Nc3ccc(N4CCN(C)CC4)cc3)ncc2Cl)c1 | 0.802 ± 0.067 |
| CC[C@H](Nc1ncnc2nc[nH]c12)c1nc2cccc(F)c2c(=O)n1-c1ccccc1 | 0.899 ± 0.11 |
| COc1cc(Nc2ncc3c(n2)-c2ccc(Cl)cc2C(c2c(F)cccc2OC)=NC3)ccc1C(=O)O | 0.804 ± 0.087 |
| O=P(O)(O)C(O)(Cn1ccnc1)P(=O)(O)O [Zoledronic acid; Zolendronic acid] | 0.936 ± 0.023 |
| COc1cc([C@@H]2c3cc4c(cc3[C@@H](O[C@@H]3O[C@@H]5CO[C@@H](C)O[C@H]5[C@H](O)[C@H]3O)[C@H]3COC(=O)[C@H]23)OCO4)cc(OC)c1O [Etoposide] | 0.938 ± 0.081 |

| Compound | relative viability |
| --- | --- |
| CO[C@H]1C[C@@H]2CC[C@@H](C)[C@@](O)(O2)C(=O)C(=O)N2CCCC[C@H]2C(=O)O[C@H]([C@H](C)C[C@@H]2CC[C@@H](OC(=O)C(C)(CO)CO)[C@H](OC)C2)CC(=O)[C@H](C)/C=C(\C)[C@@H](O)[C@@H](OC)C(=O)[C@H](C)C[C@H](C)/C=C/C=C/C=C/1C [CCI-779; Temsirolimus] | 0.532 ± 0.038 |
| CCN(CCO)CCCOc1ccc2c(Nc3cc(CC(=O)Nc4cccc(F)c4)[nH]n3)ncnc2c1 [AZD1152-HQPA(Barasertib)] | 0.73 ± 0.079 |
| CNC(=O)CN1CCC(Oc2cc3c(Nc4cccc(Cl)c4F)ncnc3cc2OC)CC1 | 0.536 ± 0.14 |
| Oc1cccc(-c2nc(N3CCOCC3)c3oc4ncccc4c3n2)c1 | 0.743 ± 0.082 |
| Cn1cnc(-c2cc3nccc(Oc4ccc(NC(=S)NC(=O)Cc5ccccc5)cc4F)c3s2)c1 | 0.819 ± 0.071 |
| COc1c2occc2cc2ccc(=O)oc12 [Methoxsalen] | 0.902 ± 0.065 |
| CN(N=O)C(=O)N[C@@H]1[C@@H](O)[C@H](O)[C@@H](CO)O[C@@H]1O [Streptozocin] | 0.985 ± 0.071 |
| O=C(Nc1c[nH]nc1-c1nc2ccc(CN3CCOCC3)cc2[nH]1)NC1CC1 | 0.71 ± 0.039 |
| C/C(=C\c1csc(C)n1)[C@@H]1C[C@@H]2O[C@]2(C)CCC[C@H](C)[C@H](O)[C@@H](C)C(=O)C(C)(C)[C@@H](O)CC(=O)N1 [Ixabepilone] | 0.464 ± 0.084 |
| CCCS(=O)(=O)Nc1ccc(F)c(C(=O)c2c[nH]c3ncc(Cl)cc23)c1F | 0.771 ± 0.062 |
| CCCNC(=O)Nc1ccc(Oc2ncnc3cc(OC)c(OC)cc23)cc1Cl | 0.713 ± 0.055 |
| Nc1nc(Cl)nc2c1ncn2[C@H]1C[C@H](O)[C@@H](CO)O1 [Cladribine] | 0.723 ± 0.12 |
| O=c1cc(N2CCOCC2)oc2c(-c3cccc4c3sc3ccccc34)cccc12 | 0.877 ± 0.026 |
| S=c1[nH]cnc2nc[nH]c12 [Mercaptopurine] | 0.9493 ± 0.0049 |
| Cc1[nH]nc2ccc(-c3cncc(OC[C@@H](N)Cc4ccccc4)c3)cc12 | 0.871 ± 0.14 |
| CC(=O)Nc1nc(C)c(-c2ccc(Cl)c(S(=O)(=O)NCCO)c2)s1 | 0.61 ± 0.047 |
| CNC(=O)c1cc(Oc2ccc(NC(=O)Nc3ccc(Cl)c(C(F)(F)F)c3)c(F)c2)ccn1 [Regorafenib; BAY 73-4506(Regorafenib)] | 0.913 ± 0.055 |
| C=CC(=O)Nc1cccc(Sc2nc(Nc3ccc(N4CCN(C)CC4)cc3)ncc2Cl)c1 | 0.859 ± 0.1 |
